Our source for the outcome and AC50 values is PubChem BioAssay (EPA / NIEHS).

Experiment [1] in a line: ATG_TGFb_CIS: Attagene CIS-FACTORIAL HepG2 Assay for human Transforming Growth Factor (TGF) (AID 2282967; active = hit-call score of the fitted dose curve at least 0.9, where 1 is the maximum; inactive = score below 0.9). Conditions: HepG2 Attagene CIS TGFb reporter, mRNA transcription; actives raise or lower the signal. In short, it runs like this:
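Transcript-level reporter readout: HepG2 transfectants, 24 h exposure, RNA to cDNA, reporter-specific PCR, fluorescent primer extension, capillary sizing against ROX standards. Gain- or loss-of-signal relative to DMSO.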

The nature of experiment [2]: ATG_VDRE_CIS: Attagene CIS-FACTORIAL HepG2 Assay for human Vitamin D Receptor Element (VDRE) (AID 2282968; active = hit-call score of the fitted dose curve at least 0.9, where 1 is the maximum; inactive = score below 0.9). Conditions: HepG2 VDRE cis-reporter transcription, actives raise or lower the signal. In short, it runs like this:
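RT-PCR/CE readout of reporter mRNA; HepG2, transient transfection, 24 h dosing; DMSO baseline; bidirectional analysis.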

The target of experiment [3] is Estrogen receptor (Homo sapiens) (UniProt P03372). The experiment in a line: ATG_ERa_TRANS: Attagene TRANS-FACTORIAL HepG2 Assay for human Estrogen Receptor alpha (ERa) (AID 2282970). Conditions: HepG2 Attagene TRANS ERa GAL4 reporter, mRNA. A digest of the protocol:
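After 24 h of compound treatment, RNA from HepG2 cells bearing transfected GAL4-UAS reporter constructs is converted to cDNA, amplified and fluorescently labelled. Capillary electrophoresis resolves the ERa-linked reporter; DMSO serves as negative control.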

The target in experiment [4] is Steroid hormone receptor ERR1 (Homo sapiens) (UniProt P11474). As to the kind of experiment: ATG_ERRa_TRANS: Attagene TRANS-FACTORIAL HepG2 Assay for human Estrogen-Related Receptor alpha (ERRa) (AID 2282971). Conditions: HepG2 Attagene TRANS reporter, ERRa transactivation. A digest of the protocol: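 Transfected HepG2, 24 h dosing, ERRa-Gal4 chimera driving GAL4-UAS reporter. Readout: reporter mRNA via RT-PCR plus capillary electrophoresis (fluorescence). Positive direction vs DMSO control.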
Sequence of Steroid hormone receptor ERR1 (Homo sapiens) (P11474 whole entry, looked up, the tested form may be a part): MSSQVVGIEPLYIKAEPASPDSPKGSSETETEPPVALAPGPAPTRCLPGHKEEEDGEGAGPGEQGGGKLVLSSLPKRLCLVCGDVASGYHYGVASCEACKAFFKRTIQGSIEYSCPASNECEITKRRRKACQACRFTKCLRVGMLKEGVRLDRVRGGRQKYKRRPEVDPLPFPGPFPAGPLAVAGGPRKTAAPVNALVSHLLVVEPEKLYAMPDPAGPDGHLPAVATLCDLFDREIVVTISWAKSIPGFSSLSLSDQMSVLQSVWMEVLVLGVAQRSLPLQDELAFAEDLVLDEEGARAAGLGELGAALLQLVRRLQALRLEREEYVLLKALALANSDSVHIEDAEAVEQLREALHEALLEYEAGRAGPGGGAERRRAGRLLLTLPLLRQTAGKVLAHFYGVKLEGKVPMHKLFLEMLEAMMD

The target of experiment [5] is X-box-binding protein 1 (Homo sapiens) (UniProt P17861). The experiment in a line: ATG_Xbp1_CIS: Attagene CIS-FACTORIAL HepG2 Assay for human X-box Binding Protein 1 (XBP1) (AID 2282972; active = hit-call score of the fitted dose curve at least 0.9, where 1 is the maximum; inactive = score below 0.9). Conditions: HepG2 XBP1 cis-element reporter, Attagene multiplex; actives raise or lower the signal. In short, it runs like this:
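Fluorescence-labelled cDNA fragments from reporter transcripts, separated by capillary electrophoresis, give the signal. Source: HepG2 cells transfected with promoter-driven reporter units, harvested 24 h post-dose. DMSO served as reference for bidirectional curve fitting.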

A short description of experiment [6]: ATG_M_19_TRANS: Attagene TRANS-FACTORIAL HepG2 Assay for M19 Transcription Factor (Internal Marker) (AID 2282974). Conditions: HepG2 Attagene TRANS-FACTORIAL M19 internal marker reporter. A digest of the protocol: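 Cells: human HepG2, transiently transfected with multiplexed reporter transcription units. Exposure: 24 h. Detection: RT-PCR of reporter mRNA with capillary electrophoresis. Analysis: gain-of-signal vs DMSO.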

A short description of experiment [7]: ATG_GAL4_TRANS: Attagene TRANS-FACTORIAL HepG2 Assay for GAL4 (Internal Marker) (AID 2282976). Conditions: HepG2 Attagene TRANS GAL4 internal marker reporter. In short, it runs like this:
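RT-PCR/capillary electrophoresis readout of reporter mRNA. HepG2, transient MRTU transfection (GAL4-UAS reporters), 24 h compound exposure. Background-control endpoint, positive direction vs DMSO baseline.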

In experiment [8] the target is Glucocorticoid receptor (Homo sapiens) (UniProt P04150). The experiment in a line: ATG_GR_TRANS: Attagene TRANS-FACTORIAL HepG2 Assay for human Glucocorticoid Receptor (GR) (AID 2282978).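 Also: activators score as hits since higher reporter transcript over DMSO is fitted.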 Particulars: HepG2 Attagene TRANS GR reporter, mRNA transcription. In short, it runs like this:
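In this trans-factorial format, exogenous NR-GAL4 chimeric proteins in transfected HepG2 cells regulate GAL4-UAS reporter transcription. After 24 h treatment, reporter mRNA induction relative to DMSO is read by RT-PCR and capillary electrophoresis.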

The target in experiment [9] is Hepatocyte nuclear factor 4-alpha (Homo sapiens) (UniProt P41235). As to the kind of experiment: ATG_HNF4a_TRANS: Attagene TRANS-FACTORIAL HepG2 Assay for human Hepatocyte Nuclear Factor 4 alpha (HNF4a) (AID 2282982). Conditions: HepG2 HNF4a transactivation reporter, mRNA readout. A digest of the protocol:
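Cells used were human HepG2, transiently carrying GAL4-UAS reporter units read out against exogenous NR-GAL4 chimeras. Reporter transcript levels after 24 h dosing were quantified by fluorescent RT-PCR and capillary electrophoresis.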

A short description of experiment [10]: ATG_M_32_TRANS: Attagene TRANS-FACTORIAL HepG2 Assay for M32 Transcription Factor (Internal Marker) (AID 2282984). Particulars: HepG2 Attagene TRANS M32 internal marker reporter. A digest of the protocol: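 Human hepatoma HepG2, transient MRTU transfection, 24 h treatment. RNA → RT-PCR → fluorescent primer extension → HpaI digest (2 h, 37 C) → CE. Positive-direction fit vs DMSO.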

Experiment [11] addresses Nuclear receptor subfamily 4 group A member 2 (Homo sapiens) (UniProt P43354). As to the kind of experiment: ATG_NURR1_TRANS: Attagene TRANS-FACTORIAL HepG2 Assay for human Nuclear Receptor Related Protein 1 (NURR1) (AID 2282985). Conditions: HepG2 Attagene TRANS reporter, mRNA readout. In short, it runs like this:
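After 24 h chemical dosing, total RNA from transiently transfected HepG2 cells was reverse-transcribed and reporter cDNA PCR-amplified, FAM-labelled and analysed by capillary electrophoresis. Activity fitted in positive direction, DMSO as negative control.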

For experiment [12], the target named is Transcriptional activator Myb (Homo sapiens) (UniProt P10242). As to the kind of experiment: ATG_Myb_CIS: Attagene CIS-FACTORIAL HepG2 Assay for human Myeloblastosis (Myb) Proto-Oncogene Transcription Factor (AID 2282986; active = hit-call score of the fitted dose curve at least 0.9, where 1 is the maximum; inactive = score below 0.9). Conditions: HepG2 Attagene CIS-FACTORIAL Myb reporter transcription; actives raise or lower the signal. A digest of the protocol: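 Steps: transfect HepG2 with cis-regulated reporter units; dose with chemical for 24 h; isolate RNA, reverse-transcribe, PCR-amplify and FAM-label reporter sequences; digest with HpaI; resolve by capillary electrophoresis. Activity fitted in both directions relative to DMSO.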
Sequence of Transcriptional activator Myb (Homo sapiens) (P10242 whole entry, looked up): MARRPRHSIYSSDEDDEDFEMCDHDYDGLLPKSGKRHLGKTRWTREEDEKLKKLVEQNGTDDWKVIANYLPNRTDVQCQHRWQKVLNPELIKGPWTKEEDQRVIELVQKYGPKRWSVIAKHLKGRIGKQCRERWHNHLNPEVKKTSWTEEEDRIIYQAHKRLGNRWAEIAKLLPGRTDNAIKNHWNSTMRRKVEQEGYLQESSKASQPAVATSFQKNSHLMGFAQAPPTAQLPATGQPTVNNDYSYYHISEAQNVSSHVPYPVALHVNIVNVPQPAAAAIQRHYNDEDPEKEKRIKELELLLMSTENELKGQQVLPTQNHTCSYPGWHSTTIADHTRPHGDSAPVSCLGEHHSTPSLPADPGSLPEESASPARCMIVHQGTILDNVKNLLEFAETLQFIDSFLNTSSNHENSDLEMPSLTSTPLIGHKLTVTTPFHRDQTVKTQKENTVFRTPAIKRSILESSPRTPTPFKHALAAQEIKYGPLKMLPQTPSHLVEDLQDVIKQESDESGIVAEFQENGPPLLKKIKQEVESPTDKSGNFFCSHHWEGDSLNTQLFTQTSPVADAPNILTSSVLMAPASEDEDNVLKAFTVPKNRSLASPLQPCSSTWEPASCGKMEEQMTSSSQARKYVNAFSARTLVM

Experiment [13] addresses Nuclear respiratory factor 1 (Homo sapiens) (UniProt Q16656). As to the kind of experiment: ATG_NRF1_CIS: Attagene CIS-FACTORIAL HepG2 Assay for human Nuclear Respiratory Factor 1 (NRF1) Orphan Gene (AID 2282987; active = hit-call score of the fitted dose curve at least 0.9, where 1 is the maximum; inactive = score below 0.9). Particulars: HepG2 NRF1 cis-element reporter, Attagene multiplex; actives raise or lower the signal. A digest of the protocol: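 Fluorescence intensity of labelled reporter cDNA fragments, resolved by capillary electrophoresis, served as readout for NRF1 cis-element activity. Transiently transfected HepG2 cells were dosed for 24 hours; activity in either direction was fitted against DMSO negative control.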

Experiment [14] can be described thus: ATG_NFI_CIS: Attagene CIS-FACTORIAL HepG2 Assay for human Nuclear Factor I (NFI) (AID 2282989; active = hit-call score of the fitted dose curve at least 0.9, where 1 is the maximum; inactive = score below 0.9). Particulars: HepG2 cis-regulatory reporter, NFI response element transcription; actives raise or lower the signal. A digest of the protocol: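 After transient transfection of HepG2 with cis-promoter reporter constructs and 24 h dosing, RNA is reverse-transcribed, amplified, 6-FAM end-labelled and HpaI-digested before capillary analysis. Bidirectional curve fitting against DMSO.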

Experiment [15] deals with Estrogen-related receptor gamma (Homo sapiens) (UniProt P62508). As to the kind of experiment: ATG_ERRg_TRANS: Attagene TRANS-FACTORIAL HepG2 Assay for human Estrogen-Related Receptor gamma (ERRg) (AID 2282977).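 Also: hits increase reporter signal over DMSO so potencies reflect activators.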 Conditions: HepG2 Attagene TRANS reporter, ERRg transactivation. A digest of the protocol:
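Transfect HepG2 with multiple GAL4-UAS reporter transcription units; dose chemicals 24 h; isolate RNA, reverse-transcribe with oligo(dT), PCR-amplify, label with 6-FAM, digest with HpaI; size fragments by capillary electrophoresis. DMSO serves as negative control.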

A short description of experiment [16]: ATG_M_06_TRANS: Attagene TRANS-FACTORIAL HepG2 Assay for M06 Transcription Factor (Internal Marker) (AID 2282983).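 As to AC50: potency for rise in reporter mRNA above DMSO baseline.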 Particulars: HepG2 Attagene TRANS M06 internal marker reporter. In short, it runs like this: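 After a 24 h chemical treatment of transfected HepG2, RNA underwent DNase I treatment, reverse transcription and reporter-specific PCR; labelled, HpaI-digested products were sized by capillary electrophoresis. Signal increase relative to DMSO defined activity.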

The target of experiment [17] is Bile acid receptor (Homo sapiens) (UniProt Q96RI1). The experiment in a line: ATG_FXR_TRANS: Attagene TRANS-FACTORIAL HepG2 Assay for Farnesoid X Receptor (FXR) (AID 2282979).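 Also: hits raise reporter mRNA above DMSO so AC50 marks FXR activation.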 Particulars: HepG2 Attagene TRANS FXR-GAL4 reporter transcription. In short, it runs like this:
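Read-out: fluorescent reporter transcripts quantified by capillary electrophoresis after RT-PCR of total RNA. Source cells were HepG2 transiently carrying chimeric NR-GAL4 plus GAL4-UAS reporter units, dosed 24 h. Activity fitted upward relative to DMSO baseline.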

Experiment [18] can be described thus: ATG_M_61_TRANS: Attagene TRANS-FACTORIAL HepG2 Assay for M61 Transcription Factor (Internal Marker) (AID 2282988; active = hit-call score of the fitted dose curve at least 0.9, where 1 is the maximum; inactive = score below 0.9). Conditions: HepG2 Attagene TRANS M61 internal marker reporter. In short, it runs like this: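 Background-control reporter transcript, measured after 24 h chemical exposure of transiently transfected HepG2 cells carrying multiple GAL4-UAS reporter units. Read-out by RT-PCR with 6-FAM primer extension and capillary electrophoresis, gain of signal versus DMSO.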

“And” between values parts separate entries of the source, which are not always exact repeats. Equal values may be shown once. Records with an inconclusive call do not appear. Some structures have more than one record in an assay (separate samples or runs), and their calls can disagree. The source made the active and inactive calls. The calls were made as follows, unless noted: active = hit-call score of the fitted dose curve at least 0.9, where 1 is the maximum; inconclusive = response in the unintended direction; inactive = score below 0.9.

Sequence of Glucocorticoid receptor (Homo sapiens) (P04150 whole entry, looked up, the tested form may be a part): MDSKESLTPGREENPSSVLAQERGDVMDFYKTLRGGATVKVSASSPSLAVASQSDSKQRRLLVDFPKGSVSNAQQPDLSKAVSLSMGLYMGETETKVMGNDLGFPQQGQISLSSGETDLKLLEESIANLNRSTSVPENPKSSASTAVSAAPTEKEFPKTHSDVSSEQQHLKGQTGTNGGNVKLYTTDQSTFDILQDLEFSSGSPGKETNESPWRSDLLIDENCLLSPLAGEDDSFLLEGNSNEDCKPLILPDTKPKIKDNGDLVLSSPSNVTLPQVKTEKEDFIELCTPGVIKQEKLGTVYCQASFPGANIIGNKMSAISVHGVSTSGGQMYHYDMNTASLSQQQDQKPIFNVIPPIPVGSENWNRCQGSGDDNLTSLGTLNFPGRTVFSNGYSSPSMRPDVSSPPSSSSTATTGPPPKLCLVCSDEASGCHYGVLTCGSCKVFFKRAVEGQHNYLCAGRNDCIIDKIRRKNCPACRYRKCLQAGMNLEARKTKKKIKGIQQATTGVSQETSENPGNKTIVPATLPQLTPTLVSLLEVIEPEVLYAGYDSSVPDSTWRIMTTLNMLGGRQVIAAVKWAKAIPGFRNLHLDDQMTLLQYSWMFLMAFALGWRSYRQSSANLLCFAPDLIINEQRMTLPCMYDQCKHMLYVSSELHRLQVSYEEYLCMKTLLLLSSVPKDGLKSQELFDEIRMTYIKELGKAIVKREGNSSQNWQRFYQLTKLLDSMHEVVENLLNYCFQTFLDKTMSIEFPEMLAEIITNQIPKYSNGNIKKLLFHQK
Sequence of Estrogen-related receptor gamma (Homo sapiens) (P62508 whole entry, looked up, the tested form may be a part): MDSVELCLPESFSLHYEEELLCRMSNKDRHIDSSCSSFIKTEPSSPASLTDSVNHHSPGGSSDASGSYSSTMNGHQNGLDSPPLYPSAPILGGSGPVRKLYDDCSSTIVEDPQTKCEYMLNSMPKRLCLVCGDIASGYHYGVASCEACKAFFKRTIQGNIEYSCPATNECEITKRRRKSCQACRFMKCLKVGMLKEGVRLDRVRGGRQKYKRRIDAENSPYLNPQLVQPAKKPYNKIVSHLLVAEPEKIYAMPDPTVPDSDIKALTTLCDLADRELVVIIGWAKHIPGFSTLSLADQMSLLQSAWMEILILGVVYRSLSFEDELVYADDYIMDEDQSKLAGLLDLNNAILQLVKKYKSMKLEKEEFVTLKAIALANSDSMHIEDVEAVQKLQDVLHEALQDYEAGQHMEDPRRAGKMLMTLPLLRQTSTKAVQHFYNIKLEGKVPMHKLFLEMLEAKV
Sequence of Estrogen receptor (Homo sapiens) (P03372 whole entry, looked up, the tested form may be a part): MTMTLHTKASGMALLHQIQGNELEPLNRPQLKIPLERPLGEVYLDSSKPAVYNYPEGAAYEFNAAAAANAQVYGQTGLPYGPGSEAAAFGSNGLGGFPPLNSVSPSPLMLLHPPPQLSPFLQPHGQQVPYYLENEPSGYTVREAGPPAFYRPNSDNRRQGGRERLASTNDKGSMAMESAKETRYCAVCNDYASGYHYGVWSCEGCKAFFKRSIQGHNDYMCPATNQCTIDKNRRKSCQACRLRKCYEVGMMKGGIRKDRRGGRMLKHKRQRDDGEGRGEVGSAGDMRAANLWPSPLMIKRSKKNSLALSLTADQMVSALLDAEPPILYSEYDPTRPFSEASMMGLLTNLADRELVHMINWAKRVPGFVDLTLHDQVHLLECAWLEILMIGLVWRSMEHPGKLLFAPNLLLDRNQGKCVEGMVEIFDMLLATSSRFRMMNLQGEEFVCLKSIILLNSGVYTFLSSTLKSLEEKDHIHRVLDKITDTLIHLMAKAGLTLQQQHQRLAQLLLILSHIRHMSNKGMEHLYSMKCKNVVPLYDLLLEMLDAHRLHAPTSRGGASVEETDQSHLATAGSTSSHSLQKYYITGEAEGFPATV
Sequence of Nuclear respiratory factor 1 (Homo sapiens) (Q16656 whole entry, looked up, the tested form may be a part): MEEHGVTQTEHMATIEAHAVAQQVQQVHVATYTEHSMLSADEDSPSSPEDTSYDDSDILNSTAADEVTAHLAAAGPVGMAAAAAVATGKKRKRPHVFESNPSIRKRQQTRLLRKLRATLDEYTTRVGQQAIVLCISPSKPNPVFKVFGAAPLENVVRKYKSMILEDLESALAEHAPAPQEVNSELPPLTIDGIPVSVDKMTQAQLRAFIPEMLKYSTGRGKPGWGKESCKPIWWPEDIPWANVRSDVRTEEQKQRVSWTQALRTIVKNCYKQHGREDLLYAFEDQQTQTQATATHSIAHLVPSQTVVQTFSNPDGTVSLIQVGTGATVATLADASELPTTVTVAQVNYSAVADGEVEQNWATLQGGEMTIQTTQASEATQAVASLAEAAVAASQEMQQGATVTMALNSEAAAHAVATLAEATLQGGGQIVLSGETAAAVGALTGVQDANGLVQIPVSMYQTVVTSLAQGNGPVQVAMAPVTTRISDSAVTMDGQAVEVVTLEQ
Sequence of X-box-binding protein 1 (Homo sapiens) (P17861 whole entry, looked up, the tested form may be a part): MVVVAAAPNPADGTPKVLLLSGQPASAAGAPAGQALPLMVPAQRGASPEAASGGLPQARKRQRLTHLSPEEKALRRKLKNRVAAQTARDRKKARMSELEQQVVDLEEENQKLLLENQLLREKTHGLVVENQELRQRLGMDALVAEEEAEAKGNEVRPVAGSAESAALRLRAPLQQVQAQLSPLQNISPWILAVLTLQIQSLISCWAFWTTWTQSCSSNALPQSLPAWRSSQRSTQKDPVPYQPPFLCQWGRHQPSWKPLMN
Sequence of Nuclear receptor subfamily 4 group A member 2 (Homo sapiens) (P43354 whole entry, looked up): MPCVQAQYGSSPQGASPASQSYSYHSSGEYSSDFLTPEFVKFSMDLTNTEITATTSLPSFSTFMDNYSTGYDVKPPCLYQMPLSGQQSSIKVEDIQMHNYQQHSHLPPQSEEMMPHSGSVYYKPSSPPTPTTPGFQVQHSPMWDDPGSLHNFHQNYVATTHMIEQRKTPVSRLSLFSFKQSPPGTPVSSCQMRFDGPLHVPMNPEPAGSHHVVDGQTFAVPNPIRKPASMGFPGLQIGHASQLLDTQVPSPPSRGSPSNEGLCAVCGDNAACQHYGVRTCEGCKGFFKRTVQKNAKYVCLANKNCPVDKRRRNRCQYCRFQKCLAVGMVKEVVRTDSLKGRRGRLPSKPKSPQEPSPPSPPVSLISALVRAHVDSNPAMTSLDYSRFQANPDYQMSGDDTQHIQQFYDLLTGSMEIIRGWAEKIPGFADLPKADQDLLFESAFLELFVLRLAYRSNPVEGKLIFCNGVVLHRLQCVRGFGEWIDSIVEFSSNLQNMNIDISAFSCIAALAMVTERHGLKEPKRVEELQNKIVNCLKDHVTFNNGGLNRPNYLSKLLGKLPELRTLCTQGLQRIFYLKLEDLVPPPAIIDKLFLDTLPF
Sequence of Hepatocyte nuclear factor 4-alpha (Homo sapiens) (P41235 whole entry, looked up, the tested form may be a part): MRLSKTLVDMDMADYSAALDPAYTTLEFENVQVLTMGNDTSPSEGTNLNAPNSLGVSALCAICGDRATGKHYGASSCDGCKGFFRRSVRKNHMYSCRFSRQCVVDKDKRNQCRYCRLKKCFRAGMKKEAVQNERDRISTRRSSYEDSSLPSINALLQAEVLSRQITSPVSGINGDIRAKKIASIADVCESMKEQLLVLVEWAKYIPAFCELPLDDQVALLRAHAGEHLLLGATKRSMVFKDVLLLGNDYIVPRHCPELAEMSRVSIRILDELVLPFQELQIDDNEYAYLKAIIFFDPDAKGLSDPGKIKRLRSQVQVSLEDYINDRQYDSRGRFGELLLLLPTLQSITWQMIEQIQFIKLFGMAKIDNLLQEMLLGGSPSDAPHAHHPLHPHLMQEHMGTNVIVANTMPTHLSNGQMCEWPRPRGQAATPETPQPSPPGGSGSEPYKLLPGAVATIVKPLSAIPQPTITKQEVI

For `CCCCC(CC)CN1C(=O)C2C3C=CC(C3)C2C1=O` (stereo not drawn), the result in [1], in [4], in experiment [5], in experiment [6], in [7] and in experiment [8] was inactive. For the same molecule, the result in [9], in experiment [10], in experiment [11], in experiment [12], in experiment [13] and in experiment [14] was inactive. The figures for the AC50 in experiment [2] and in experiment [3] were 23.8 µM (active) and 50 µM (active), respectively.

With `CC(C)(c1ccc(O)cc1)c1ccc(O)cc1`, the AC50 in experiment [1] is 43.6 µM (active); in [11], 44 µM (active); in experiment [13] it was 62.2 µM (active); in experiment [14], 44.2 µM (active) and 37.8 µM (active). For the same molecule, the call in experiment [1], in experiment [4], in [5], in experiment [6], in experiment [7] and in experiment [15] was inactive. In addition, the molecule was classed as inactive in experiment [9], in [16], in experiment [10], in experiment [11], in experiment [12] and in [13]. Moreover, the result in experiment [14] was inactive.

With `CC(C)CCCCCCc1ccc(O)cc1`, the call in experiment [1], in experiment [2], in experiment [5], in experiment [6], in [7] and in experiment [8] was inactive. For the same molecule, the result in experiment [17], in experiment [9], in experiment [16], in experiment [10], in experiment [11] and in experiment [12] was inactive. Further, the outcome in experiment [13], in [18] and in [14] was inactive. Further, the AC50 in experiment [2] was 2.96 µM (active) and 11.1 µM (active) and 10.3 µM (active); in [3], 735 nM (active) [middle of 4 runs]; in experiment [5], 16.6 µM (active) and 19.4 µM (active) and 18.5 µM (active); in experiment [8], 42.2 µM (active); in experiment [17], 19.2 µM (active); in experiment [16], 50.3 µM (active). Besides, the AC50 in [10] was 53.4 µM (active); in experiment [11], 11.1 µM (active); in [13], 15.7 µM (active); in [14] it was 15.8 µM (active).

For the molecule `CCCCCOC(=O)COc1cc(N2C(=O)C3=C(CCCC3)C2=O)c(F)cc1Cl`, the result in experiment [1], in experiment [2], in [3], in experiment [5], in experiment [6] and in experiment [8] was inactive. Further, the call in experiment [9], in experiment [10], in [11], in [12], in experiment [13] and in experiment [14] was inactive.

For `c1ccc2[nH]c(-c3cscn3)nc2c1`, the outcome in experiment [1], in experiment [2], in experiment [3], in experiment [5], in experiment [6] and in [7] was inactive. The call in [8], in experiment [9], in experiment [16], in experiment [10], in experiment [11] and in experiment [12] was inactive. Also, the molecule was called inactive in experiment [13] and in experiment [14].

As to `CC(=O)S[C@@H]1CC2=CC(=O)CC[C@]2(C)[C@H]2CC[C@@]3(C)[C@@H](CC[C@@]34CCC(=O)O4)[C@H]12`, the molecule was classed as inactive in experiment [1], in [2], in experiment [3], in experiment [5], in experiment [6] and in experiment [7]. For the same molecule, the result in [8], in experiment [9], in experiment [16], in experiment [10], in [11] and in [12] was inactive. Also, the call in experiment [13] and in [14] was inactive. For the same molecule, the AC50 in [2] was 25 µM (active) [middle of 4 runs]; in experiment [5], 38.7 µM (active) and 21.9 µM (active) and 4.9 µM (active).
